Only some compounds are listed: those with a hit (about 7.6% of all), similar ones and a draw of the others.
PLAP act: PLAP enzyme activators, biochemical, luminescence, HTS. purified PLAP enzyme, luminescent substrate read-out; active compounds read high. Alkaline phosphatase, placental type (Homo sapiens), P05187. 1.2% of 96,000 active. activation fold at 20 µM; in the data active = activation fold above about 2
M1 antag: antagonists of rat M1 muscarinic receptor | Muscarinic acetylcholine receptor M1 (Rattus norvegicus), P08482 | CHO-M1 cells, Fluo-4 calcium, ACh EC80 antagonist mode; active compounds read low | B-score at 10 µM | 3.4% of 64,000 active | AID 628, 2007;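 active = calcium fluorescence response, raw or row-and-column corrected B-score, differing from the plate sample mean either way at a set confidence level, mostly lower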
M1 ag: M1 muscarinic receptor agonists, primary screen, CHO-M1 cells, Fluo-4 calcium, agonist mode | B-score at 10 µM | Muscarinic acetylcholine receptor M1 | Fluo-4 calcium fluorescence; active compounds read high | 3% of 64,000 active;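 active = fluorescence rise, raw or as B-score row- and column-corrected plate score, outside the 99.7% band of its plate's samples, either direction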
Cav3 T inh: Cav3.2 calcium influx blockers – cell-based, Fluo-4 calcium fluorescence, FDSS, MLSMR library, primary screen. 4% of 100,000 active. Cav3.2-expressing cells; active compounds read low. Voltage-dependent T-type calcium channel subunit alpha-1H (Homo sapiens), O95180. AID 449739, 2010. B-score at 10 µM;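 active = single-dose well whose peak fluorescence ratio is a statistical outlier from its plate by either plate-standardised score or position-corrected B-score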
M1 antag confirm: rat M1 muscarinic receptor antagonists, confirmation, CHO cells, Fluo-4 calcium, duplicate | shares compounds with M1 antag | ACh EC80 antagonism; active compounds read low | calcium response (max-min fluorescence) at 10 µM | 43% of 1,700 active | AID 677, 2007;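 active = calcium response below the same-plate mean of wells given acetylcholine alone at its 80%-effect dose, minus 3 SD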
mGluR4 antag: human mGluR4 response to M1 antagonist hits, M1 allosteric modulator project, cell-based, antagonist mode, secondary assay 1 | shares compounds with M1 antag | CHO-mGluR4 calcium flux, Fluo-4 fluorescence, glutamate EC80; active compounds read low | fluorescence response (max-min) at 10 µM | 0.9% of 1,700 active;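 active = fluorescence response below the plate's average for near-maximal glutamate wells, less 3 SD of those wells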;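 also: raw unnormalized fluorescence span taken in the window right after glutamate addition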
Of the large screens only hits and unclear results are named; the others gave an inactive call (follow-up assays come after a bar, where shown).

CCOC(=O)c1ccc(S(=O)(=O)N2CCC(C(=O)O)CC2)cc1	none (no result: M1 antag, M1 ag)
CC1CCC(NC(=O)c2ccc3nc[nH]c3c2)CC1 (stereo not drawn)	none (no result: M1 antag, M1 ag)
CCOC(=O)N1CCN(CC(=O)Nc2ccc(C)c(Br)c2)CC1	none
COCCNS(=O)(=O)c1ccc(SC)cc1	M1 antag -3.19 | M1 antag confirm inactive | mGluR4 antag inactive
c1ccc(-c2cc3c(N4CCOCC4)ncnc3s2)cc1	M1 antag -2.59 | M1 antag confirm inactive | mGluR4 antag inactive
CC1Cc2ccccc2N1C(=O)CSc1nnc(CNc2ccccc2)o1 (stereo not drawn)	none
Cc1ccc(S(=O)(=O)NC(CC(=O)NCC2CCCO2)c2ccco2)cc1 (stereo not drawn)	none
Cc1c(NC(=O)N(C)C)c(=O)n(-c2ccccc2)n1C	none (no result: PLAP act, M1 antag, M1 ag)
O=C(Nc1ccc2c(c1)OCO2)C1CCN(Cc2cnn(-c3ccccc3)c2-n2cccc2)CC1	PLAP act 2.9, M1 antag -2.06, Cav3 T inh -5.18 | M1 antag confirm inactive | mGluR4 antag inactive
CCOc1ccc(-c2noc(CCC(=O)O)n2)cc1	M1 antag -0.87 | M1 antag confirm inactive | mGluR4 antag inactive
O=C1CC(Cc2ccccc2)C(=O)N1CCCn1ccnc1 (stereo not drawn)	M1 antag -2.78 (no result: Cav3 T inh) | M1 antag confirm inactive | mGluR4 antag inactive
Cc1ccc(OCCCC(=O)Nc2ccc(N3CCOCC3)cc2)c(C)c1	M1 antag -2.26 | M1 antag confirm inactive | mGluR4 antag inactive
CCn1c(SCC(N)=O)nnc1-c1cc2c(C)nn(-c3ccccc3)c2s1	M1 antag -2.74 | M1 antag confirm inactive | mGluR4 antag 160
CC(C)(C)NS(=O)(=O)c1ccc(OCC(=O)NCCC2=CCCCC2)cc1	none (no result: M1 antag, M1 ag)
Cn1c(=O)c2c(nc(CN3CCC(C(N)=O)CC3)n2Cc2c(Cl)cccc2Cl)n(C)c1=O	M1 antag -4.06 | M1 antag confirm inactive | mGluR4 antag inactive
O=c1c2c3nc4ccccc4nc3n(/N=C/c3cccs3)c2ncn1-c1ccccc1	none (no result: Cav3 T inh)
CC[N+](C)(CC)CCOC(=O)C(O)(c1ccccc1)C1CCCCC1 (stereo not drawn)	M1 antag -16.1 (no result: PLAP act) | M1 antag confirm 10 | mGluR4 antag inactive
CCOC(=O)c1[nH]c2c(c1C)C(=O)CC(c1ccc(OC)c(OC)c1)C2 (stereo not drawn)	none
CCC(C)N(C)Cc1cccc(C2(O)CCN(S(=O)(=O)c3ccc(F)cc3)CC2)c1 (stereo not drawn)	M1 antag -2.11 | M1 antag confirm 468 | mGluR4 antag inactive
O=C(NCC1CCCO1)C12CN(Cc3ccccc3)CC1C(c1cccc([N+](=O)[O-])c1)=NO2 (stereo not drawn)	none (no result: M1 antag, M1 ag)
Cc1nnsc1C(=O)NC(C)C12CC3CC(CC(C3)C1)C2 (stereo not drawn)	none (no result: M1 antag, M1 ag)
CCOC(=O)C1CCCN(C(=O)c2cccs2)C1 (stereo not drawn)	none
CN(C)CCNc1nc2c(c(=O)[nH]c(=O)n2C)n1CC(O)COc1ccc(Cl)cc1 (stereo not drawn)	none
CC1CCN(S(=O)(=O)c2ccc(NC(=O)CN3CCN(c4ccccc4)CC3)cc2)CC1	none
CN1[C@@H]2CC(OC(=O)[C@H](CO)c3ccccc3)C[C@H]1[C@@H]1O[C@@H]12 (stereo partly drawn)	none (no result: PLAP act, M1 antag, M1 ag) | mGluR4 antag inactive
CSc1nc(-c2ccccc2O)nc(-c2ccccc2O)n1	none (no result: PLAP act, Cav3 T inh)
Cc1ccc(OCC(=O)Nc2ccc(N3CCCC3)cc2)cc1C	M1 antag -3.64 | M1 antag confirm inactive | mGluR4 antag inactive
O=C(Oc1ccc(OC(=O)N2CCCCC2)cc1)c1ccccc1	M1 antag -2.86 | M1 antag confirm 237 | mGluR4 antag inactive
CC(=O)NCCNC(=O)CCNC(=O)c1ccc(Cl)cc1	none (no result: M1 antag, M1 ag)
COc1nc2ccc(C)cc2cc1-c1noc(-c2ccccc2)n1	none (no result: M1 antag, M1 ag)
COC(=O)C1=C[C@@H](C(=O)OC)[C@@H]2C3=C(C(=O)[C@@]2(C)NC(=O)c2ccccc2)[C@H](c2ccccc2)n2c(=O)n(-c4ccccc4)c(=O)n2[C@@H]3C1	none (no result: PLAP act, M1 antag, M1 ag)
COc1ccc(-c2noc(CCC(=O)NCC3CCN(Cc4cccc(C)c4)CC3)n2)cc1	M1 antag -3.6 | M1 antag confirm 399 | mGluR4 antag inactive
Cc1cc(C)cc(OCC(=O)Nc2ccc(F)cc2)c1	none (no result: M1 antag, M1 ag)
NC(=O)CC(NC(=O)c1ccccc1)c1ccc(NCc2ccccc2)c([N+](=O)[O-])c1 (stereo not drawn)	none (no result: PLAP act, M1 antag, M1 ag)
Cn1c(=O)oc2cc(S(=O)(=O)NCc3ccco3)ccc21	M1 antag -3.37 | M1 antag confirm inactive | mGluR4 antag inactive
COc1ccc(OC)c(S(=O)(=O)N2CCN(C34CC5CC(CC(C5)C3)C4)CC2)c1	M1 antag -4.6 | M1 antag confirm 477 | mGluR4 antag inactive
C=C1CCN(C(C(=O)OC)C(C)C)S(=O)(=O)c2ccccc21 (stereo not drawn)	none (no result: PLAP act, M1 antag, M1 ag)
O=C(OCC1CCCN2CCCCC12)c1ccc2c(c1)OCO2 (stereo not drawn)	M1 antag -4.82 | M1 antag confirm inactive | mGluR4 antag inactive
CCCc1[nH]nc2c1C(Cc1ccccc1)C(C#N)=C(N)O2 (stereo not drawn)	M1 antag -2.25 | M1 antag confirm inactive | mGluR4 antag inactive
Cc1ccc(S(=O)(=O)N2CCCC2C(=O)Nc2nc3ccccc3s2)cc1 (stereo not drawn)	none
CC(OCC(O)CN(C)CCOc1ccccc1)c1ccc(Cl)cc1 (stereo not drawn)	M1 antag -2 | M1 antag confirm 511 | mGluR4 antag inactive
Oc1c(CN2CCN(c3ccccn3)CC2)cc(Cl)c2cccnc12	M1 antag -1.85 | M1 antag confirm inactive | mGluR4 antag inactive
O=C(O)c1cccc(N2C(=O)CSC2c2c(F)cccc2Cl)c1 (stereo not drawn)	none (no result: PLAP act)
CCN1CCN(c2nc3c(c(=O)n(C)c(=O)n3C)n2Cc2cccc3ccccc23)CC1	M1 antag -3.28 | M1 antag confirm 429 | mGluR4 antag inactive
CC(C)(C)c1ccc(OCC(O)CS(=O)(=O)c2ccccn2)cc1 (stereo not drawn)	M1 antag -1.83 | M1 antag confirm inactive | mGluR4 antag inactive
COc1ccc(-c2noc(CCC(=O)Nc3ccc(C)c(C)c3)n2)cc1	M1 antag -3.2 | M1 antag confirm inactive | mGluR4 antag inactive
O=S(=O)(c1ccc(NCC2CCCCC2)nc1)N1CCOCC1	M1 antag -4.29 | M1 antag confirm 554 | mGluR4 antag inactive
CCCCn1c(-c2cccs2)nc2nc3ccccc3nc21	none (no result: M1 antag, M1 ag)
Cc1cc(C)cc(OCC(=O)Nc2ccc(N3CCCC3)cc2)c1	M1 antag -7.62 | M1 antag confirm 155 | mGluR4 antag inactive
C=C1CCN([C@@H](Cc2ccccc2)C(=O)NCCC(C)C)S(=O)(=O)c2ccccc21	none (no result: PLAP act, M1 antag, M1 ag)
Oc1c(CN2CCCCC2)cc(COCc2ccccc2)c2cccnc12	M1 antag -5.37 | M1 antag confirm 410 | mGluR4 antag inactive
COc1ccc(NC(=O)c2ccc(Cl)c(S(=O)(=O)N3CCc4ccccc4C3)c2)cn1	M1 antag -1.5 | M1 antag confirm inactive | mGluR4 antag inactive
